Growth data for 15 molecules are collected here from PubChem BioAssay (NCI).

Molecules are shown by their SMILES. About 83,000 compounds went through this panel and 20% of them were active in at least one assay; those are over-represented in the sample as a whole.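 Cell lines were cultured in 96-well plates, exposed to a single compound concentration, and assessed for percent growth 48 hours later.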 Unmarked numbers belong to inactive results. Activity calls are given as the source filed them. Rule for the calls: active = growth percent below 10; inactive = the rest.

Some test systems named below: T-47D breast; BT-549 breast; MDA-MB-435 melanoma; SW-620 colon; MCF7 breast; HCT-116 colon; HCC-2998 colon; KM12 colon.
Experiment in all cases: NCI-60 one-dose screen, 48 h (100 = growth as untreated, 0 = no growth, -100 = all killed)
Details in all cases: 10 µM unless noted

As to `CN(C)c1ccc(-c2nc3ncc(Br)cc3o2)cc1`, the growth with T-47D breast was 75.7%; in the experiment on BT-549 breast, 78.3%; with MDA-MB-435 melanoma, 115%; in the experiment with SW-620 colon it was 99.3%; in the experiment on MCF7 breast it was 97.6%; with HCT-116 colon, 86.8%. The growth in the experiment with HCC-2998 colon is 85%; in the experiment on KM12 colon, 113%.
With `O=C(Nc1nc(-c2ccc(Cl)cc2)cs1)c1cc(-c2ccc(Br)cc2)nc2ccc(Cl)cc12`, the growth in the experiment with T-47D breast was 53%; in the experiment with BT-549 breast, -15.9% (active); in the experiment on MDA-MB-435 melanoma it was -21.6% (active); with SW-620 colon, 34.9%; in the experiment with MCF7 breast it was 16.4%; in the experiment on HCT-116 colon, 5.84% (active). Moreover, the growth in the experiment with HCC-2998 colon was 109%; in the experiment on KM12 colon, 24.8%.
In the case of `COc1cnc2c(c1)C(=O)c1c-2n(CCCN2CCNCC2)c(=O)c2cc(F)ccc12`, the growth was 9.02% (active) in the experiment on T-47D breast; 4.74% (active) in the experiment on BT-549 breast; -41.3% (active) in the experiment with MDA-MB-435 melanoma; -53.7% (active) in the experiment on SW-620 colon; 11.7% in the experiment on MCF7 breast; -82.5% (active) with HCT-116 colon. Moreover, the results for the growth in the experiment on HCC-2998 colon and with KM12 colon were 2.69% (active) and -13.1% (active), respectively.
Turning to `Cc1[nH]cnc1/C=C1\SC(N2CCCCC2)=NC1=O`, the growth in the experiment with T-47D breast was 104%; in the experiment on BT-549 breast, 105%; with MDA-MB-435 melanoma it was 108%; in the experiment on SW-620 colon, 107%; with MCF7 breast, 108%; with HCT-116 colon it was 106%. The results for the growth with HCC-2998 colon and in the experiment on KM12 colon were 101% and 114%, respectively.
With `COC(=O)C1=CCC(n2cnc3c(N)ncnc32)O1` (stereo not given), the growth in the experiment with T-47D breast was 102%; in the experiment with BT-549 breast, 114%; with MDA-MB-435 melanoma it was 102%; in the experiment on SW-620 colon, 106%; with MCF7 breast it was 120%; in the experiment on HCT-116 colon, 98.6%. The growth was 106% in the experiment on HCC-2998 colon and 100% in the experiment with KM12 colon.
Turning to `COc1ccc2cc(-c3nc4ccccc4[nH]3)c(=O)oc2c1`, the growth in the experiment with T-47D breast was 92.9%; with BT-549 breast it was 101%; with MDA-MB-435 melanoma it was 108%; in the experiment on SW-620 colon, 95.5%; in the experiment with MCF7 breast it was 89.3%; in the experiment with HCT-116 colon, 93%. Moreover, the growth with HCC-2998 colon is 78.3%; with KM12 colon, 93.8%.
As for `COc1cc(/C=C/C(=O)CC(=O)/C=C/c2ccc(OC(=O)CCNC34CC5CC(CC(C5)C3)C4)c(OC)c2)ccc1OC(=O)CCNC12CC3CC(CC(C3)C1)C2`, the growth in the experiment with T-47D breast was 50.8%; in the experiment with BT-549 breast it was -10.7% (active); in the experiment with MDA-MB-435 melanoma, -31.2% (active); with SW-620 colon, 8.69% (active); with MCF7 breast, 17.8%; in the experiment with HCT-116 colon, -0.854% (active). Also, the values for the growth with HCC-2998 colon and in the experiment on KM12 colon were 34.1% and 5.79% (active), respectively.
As to `COc1cc(Cl)cc(-c2nn(-c3cccc(NC(=O)c4cc(C(F)(F)F)cc(C(F)(F)F)c4)c3)cc2-c2ccncc2)c1`, the growth is 53.4% in the experiment on T-47D breast; 96.8% in the experiment with BT-549 breast; 80% in the experiment on MDA-MB-435 melanoma; 86.2% in the experiment on SW-620 colon; 57.8% in the experiment with MCF7 breast; 35.2% with HCT-116 colon. In addition, the growth in the experiment with HCC-2998 colon is 78.3%; in the experiment with KM12 colon, 55.5%.
Turning to `COC(=O)[C@H]1[C@H]2C[C@@H]3c4[nH]c5cc(OC)ccc5c4CCN3C[C@H]2C[C@@H](OC(=O)/C=C/c2cc(OC)c(OC)c(OC)c2)[C@@H]1OC`, the growth was 45% with T-47D breast; 67.8% with BT-549 breast; 7.45% (active) in the experiment with MDA-MB-435 melanoma; 61.3% in the experiment on SW-620 colon; 29.1% in the experiment with MCF7 breast; -28% (active) with HCT-116 colon. The growth with HCC-2998 colon was 105%; in the experiment with KM12 colon, 40.5%.
In the case of `Cc1ccc(/C=C(/C#N)n2nnc3ncccc32)cc1`, the growth was 5.39% (active) with T-47D breast; 11.3% with BT-549 breast; -52.9% (active) in the experiment with MDA-MB-435 melanoma; 9.59% (active) with SW-620 colon; 14.5% in the experiment on MCF7 breast; 4.5% (active) in the experiment on HCT-116 colon. For the same molecule, the growth with HCC-2998 colon was 15.7%; in the experiment on KM12 colon it was 24.6%.
For `O=C1C2C(C(=O)N1CC[Se][Se]CCN1C(=O)C3C(C1=O)[C@H]1C=C[C@@H]3C1)[C@H]1C=C[C@@H]2C1` (stereo not given in full), the growth in the experiment with T-47D breast was 5.4% (active); in the experiment on BT-549 breast it was -40.3% (active); with MDA-MB-435 melanoma it was -65.9% (active); with SW-620 colon, 8.38% (active); in the experiment on MCF7 breast, 9.03% (active); with HCT-116 colon, 1.96% (active). Also, the values for the growth in the experiment with HCC-2998 colon and in the experiment with KM12 colon were 28.6% and 0.112% (active), respectively.
As to `Nc1ncnc2c1CN(Cc1ccccc1)CC2`, the growth with T-47D breast was 105%; with BT-549 breast, 108%; in the experiment on MDA-MB-435 melanoma, 107%; in the experiment on SW-620 colon, 107%; in the experiment with MCF7 breast, 93.6%; with HCT-116 colon, 102%. The values for the growth in the experiment on HCC-2998 colon and in the experiment with KM12 colon were 98.5% and 108%, respectively.
For `COc1c(O)cc2c(c1CC=C(C)C)OC(=O)c1c(cc(O)c(CC=C(C)C)c1O)O2`, the growth in the experiment with T-47D breast was 49.3%; in the experiment on BT-549 breast it was 78.2%; in the experiment with MDA-MB-435 melanoma it was 60.3%; with SW-620 colon, 27.3%; in the experiment with MCF7 breast it was 10.6%; in the experiment with HCT-116 colon it was 26.8%. The values for the growth in the experiment on HCC-2998 colon and with KM12 colon were 24.5% and 7.76% (active), respectively.
Regarding `O=C(c1ccc(N2CCOCC2)cc1[N+](=O)[O-])N1CCOCC1`, the growth with T-47D breast was 102%; with BT-549 breast, 104%; with MDA-MB-435 melanoma, -32.2% (active); with SW-620 colon it was 93.1%; in the experiment on MCF7 breast it was 127%; in the experiment with HCT-116 colon, 107%. Moreover, the figures for the growth with HCC-2998 colon and in the experiment with KM12 colon were 108% and 121%, respectively.
As for `NS(=O)(=O)c1ccc(-n2ncc3c(N/N=C/c4ccccc4)ncnc32)cc1`, the growth in the experiment on T-47D breast is 94.6%; with BT-549 breast, 113%; in the experiment with MDA-MB-435 melanoma it was 88.4%; in the experiment on SW-620 colon, 94.6%; in the experiment with MCF7 breast it was 91%; in the experiment with HCT-116 colon it was 83.2%. Besides, the growth is 74.7% in the experiment with HCC-2998 colon and 102% with KM12 colon.
